# Values joined by “and” are separate entries in the source; they are usually repeats but may differ in a detail not shown here. Equal entries are not always repeated. A number with no mark means an inactive call. Inconclusive results are not listed. Active and inactive are the calls of the source. Unless noted, the call rests on the fitted dose curve; in most records, active means well fitted curve in either direction with a large enough effect (not every such curve was filed as active); inconclusive means small, poorly fitted or top-dose-only effect, or another doubt; inactive means flat fitted curve, though single readings scatter.
# What was measured:
# [1] = molecular target: Glucocorticoid receptor (Homo sapiens) (UniProt P04150); assay: GR-GFP Redistribution (AID 450;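 active means compounds whose dose series gives a full or clear partial fitted curve of increased nuclear translocation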; further: potency means the concentration at half of the fitted maximal effect); conditions: U2OS GR-GFP nuclear translocation, laser cytometry, 2 h
# [2] = molecular target: Glucocorticoid receptor (Homo sapiens) (UniProt P04150); assay: GR-EFC Redistribution (AID 451; calls by dose curve; further: potency means the concentration at half of the fitted maximal effect); conditions: CHO-K1 GR-EFC translocation, beta-gal luminescence, 2 h
# How it was run: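 Translocation of GR-ED fusion to nuclear EA restores b-gal, read by luminescence after 1 h room-temperature detection. Engineered CHO-K1 biosensor cells, 1,000/well, exposed 2 h at 37 C to titrations up to 46 uM final.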
# [3] = molecular target: Mitogen-activated protein kinase 10 (Mus musculus) (UniProt Q61831); assay: JNK3 AlphaScreen Assay (AID 530); conditions: JNK3 lysate, c-Jun phosphorylation; series mostly up to 57.1 µM;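 further: kinase came from lysate of stimulated human HepG2 cells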; further: potency means the concentration at half of the fitted maximal effect;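 on activity change, negative = inhibition: signal reports phosphorylation of biotinylated GST-cJun 1-79 at Ser73 with 10 µM ATP; on the % scale 0 is the no-effect control and ±100 the full control effect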
# How it was run: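 Kinase buffer: 20 mM Tris-HCl pH 7.6, 10 mM MgCl2, 1 mM DTT, 0.1 mM Na3VO4, 0.01% Tween-20; ATP 10 uM. Substrate biotin-GST-cJun(1-79), enzyme from activated HepG2 lysates. Detection by Ser73 phospho-antibody AlphaScreen.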
# [4] = molecular target: Cytochrome P450 1A2 (Homo sapiens) (UniProt P05177); assay: p450-cyp1a2 (AID 410; calls by dose curve; further: potency means the concentration at half of the fitted maximal effect;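 on activity change, negative = inhibition: -100% = full effect of reference inhibitor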); conditions: recombinant CYP1A2, luciferin-ME demethylation, luminescence; series mostly up to 57 µM
# How it was run: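 20nM CYP1A2, 100uM Luciferin-ME (=Km), 100mM KPO4; cpd 10 min RT; +NADPH regen, 60 min RT; stop/detect 20 min; luminescence. Normalized to furafylline 57 uM = full inhibition.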
# [5] = AP1 Signaling Pathway (AID 357); conditions: ME-180 AP-1-bla reporter, EGF-induced, beta-lactamase ratio, 5 h; further: on the % scale 0 is the no-effect control and ±100 the full control effect
# How it was run: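 ME-180 cells with beta-lactamase reporter under AP-1 response element, stimulated with EC50 EGF; compounds tested in titration series, 5 h at 37 °C. CCF4 substrate added 2.5 h at room temperature; 460/530 nm emission ratio gave %activity and AC50.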
# [6] = Stat Signaling Pathway (AID 446); conditions: ME-180 (cervical carcinoma) SIE beta-lactamase reporter, IL-6 stimulated, 5 h;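 further: ME-180 cervical cancer cells given 40 pM IL-6 alongside compound; SIE-controlled beta-lactamase reporter measured as 460/530 nm FRET emission ratio; on the % scale 0 is the no-effect control and ±100 the full control effect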
# How it was run: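 FRET read-out (405 nm excitation, 460/530 nm emission) of a beta-lactamase reporter under a STAT-inducible element in ME-180 cervical carcinoma cells. Cells with compound receive 40 pM IL-6 for 5 h. Values are normalised to AC90 stimulation and AC90 JAK-inhibitor controls.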
# [7] = NFAT Signaling Pathway (AID 444); conditions: Jurkat NFAT-bla M1, carbachol, beta-lactamase ratio, 5 h;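 further: carbachol stimulus at about its EC50 of 1 µM final; on the % scale 0 is the no-effect control and ±100 the full control effect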
# How it was run: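 Read-out: CCF4 FRET ratio (460 nm/530 nm) after 1 h RT dye loading, used for %activity and AC50 from titration series. Cells: Jurkat NFAT-β-lactamase/M1 line, treated with compound plus 1 uM carbachol for 5 h, 37 °C.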
# [8] = Cell Viability - BJ (AID 421; calls by dose curve;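 further: potency means the concentration at half of the fitted maximal effect; cells exposed to compound for 40 hours at 37 °C before readout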); conditions: BJ fibroblast viability, qHTS
# How it was run: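 Cytotoxicity as drop in intracellular ATP (CellTiter-Glo, 20 min RT) after 40 hr compound exposure of BJ fibroblasts at 37 °C. Titrations scaled between DMSO and 100 uM tamoxifen, Hill-fitted for AC50.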
# [9] = Cell Viability - Jurkat (AID 426;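 active means dose-dependent loss of cell ATP signal giving a full or clear fitted curve, ranked by lower potency value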;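 further: potency means the concentration at half of the fitted maximal effect; cells exposed to compound for 40 hours at 37 °C before ATP read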); conditions: qHTS
# How it was run: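 Luminescent ATP read-out (CellTiter-Glo, 20 min at room temperature) after 40 hr compound exposure at 37 °C of Jurkat E6-1 cells, 5000/well. Decreased ATP taken as cytotoxicity; AC50 from standard Hill equation.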
# [10] = Cell Viability - Hek293 (AID 427;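 active means compounds whose dose-response curve shows a full or clear partial loss of cell viability, called from curve shape rather than a numeric limit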;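 further: potency means the concentration at half of the fitted maximal effect; cells exposed to compound for 40 hours at 37 °C before reading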); conditions: qHTS
# How it was run: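 Luminescent ATP content (CellTiter-Glo, 20 min at room temperature) was measured after a 40 hr, 37 °C compound exposure of HEK293 cells. AC50 values came from Hill-equation fits of qHTS concentration-response data normalized to DMSO and 100 uM tamoxifen.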
# [11] = Cell Viability - HepG2 (AID 433; calls by dose curve;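 further: potency means the concentration at half of the fitted maximal effect; cells exposed to compound for 40 hours; potency for ATP loss meaning cytotoxicity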); conditions: qHTS
# How it was run: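 Cytotoxicity read as ATP loss (CellTiter-Glo luminescence) after 40 hr compound exposure of HepG2, 1500 cells/well, 37 °C. AC50 by Hill equation; 0% set by DMSO, 100% inhibition by 100 uM tamoxifen.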
# [12] = Cell Viability - MRC5 (AID 434; calls by dose curve;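 further: potency means the concentration at half of the fitted maximal effect; cells exposed to compound for 40 hours at 37 °C; potency reflects cytotoxicity seen as loss of intracellular ATP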); conditions: MRC5 lung fibroblast viability, qHTS
# How it was run: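 AC50 values come from Hill-equation fits of intracellular ATP loss, measured by CellTiter-Glo luminescence. Normal lung fibroblasts (MRC5) had 40 hr compound treatment at 37 C, normalized between DMSO and 100 uM tamoxifen.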
# [13] = Cell Viability - SK-N-SH (AID 435; calls by dose curve; further: potency means the concentration at half of the fitted maximal effect); conditions: SK-N-SH neuroblastoma cell viability qHTS
# How it was run: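 qHTS cytotoxicity: CellTiter-Glo ATP luminescence after 40 h compound exposure of human neuroblastoma SK-N-SH cells at 37 °C. AC50 derived by Hill-equation fitting, with DMSO as basal and 100 uM tamoxifen as full inhibition.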
# [14] = Cell Viability - N2a (AID 540; active means well fitted curve in the direction sought with a large enough effect; an effect the other way counts as inactive or inconclusive;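 further: plate controls were DMSO alone for no effect and tamoxifen control for full effect; nearly all actives have a fitted effect of over 45% in size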); conditions: N2a mouse neuroblastoma cell viability; series mostly up to 92.2 µM
# How it was run: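 N2a mouse neuroblastoma, 1500 cells/well, 5 hr settle; compound 40 hr, 37 °C; CellTiter-Glo 20 min RT; luminescence; Hill-fit AC50.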
# [15] = Cell Viability - NIH 3T3 (AID 541; active means well fitted curve in the direction sought with a large enough effect; an effect the other way counts as inactive or inconclusive;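 further: cells exposed to compound for 40 hours; plate controls were DMSO alone for no effect and tamoxifen positive control for full effect; nearly all actives have a fitted effect of over 25% in size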); conditions: NIH 3T3 cell viability, qHTS; series mostly up to 92.2 µM
# How it was run: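 qHTS format; 40 hr compound exposure, 37 °C; CellTiter-Glo luminescence (cellular ATP) read-out after 20 min at RT. Decrease in ATP = cytotoxicity; AC50 from standard Hill fit.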
# [16] = Cell Viability - HUV-EC-C (AID 542; active means well fitted curve in the direction sought with a large enough effect; an effect the other way counts as inactive or inconclusive;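 further: cells exposed to compound for 40 hours; on the % scale 0 is the no-effect control and ±100 the full control effect; nearly all actives have a fitted effect of over 35% in size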); conditions: HUV-EC-C endothelial cell viability, qHTS; series mostly up to 92.2 µM
# How it was run: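 Luminescent ATP read-out (CellTiter-Glo, 20 min room temperature) after 40 hr compound treatment of HUV-EC-C cells at 37 °C. Concentration-response data fitted with the standard Hill equation to give AC50; tamoxifen and doxorubicin served as positive controls.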
# [17] = Cell Viability - H-4-II-E (AID 543; active means well fitted curve in the direction sought with a large enough effect; an effect the other way counts as inactive or inconclusive;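 further: cells exposed to compound for 40 hours; on the % scale 0 is the no-effect control and ±100 the full control effect; nearly all actives have a fitted effect of over 35% in size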); conditions: H-4-II-E rat hepatoma viability; series mostly up to 92.2 µM
# How it was run: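 qHTS, rat hepatoma H-4-II-E, 1500 cells/well; 40 hr compound exposure, 37 °C; CellTiter-Glo ATP luminescence after 20 min RT; AC50 by standard Hill fit.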
# [18] = Cell Viability - SH-SY5Y (AID 544; active means well fitted curve in the direction sought with a large enough effect; an effect the other way counts as inactive or inconclusive;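 further: cells exposed to compound for 40 hours; 0% = DMSO alone and -100% = 100 µM tamoxifen; nearly all actives have a fitted effect of over 55% in size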); conditions: SH-SY5Y neuroblastoma cell viability; series mostly up to 92.2 µM
# How it was run: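 SH-SY5Y, 1500 cells/well, 5 hr pre-incubation 37 °C; cpd 40 hr 37 °C; CellTiter-Glo 20 min RT; luminescence (ATP) read. qHTS concentration-response, Hill fit → AC50. Tamoxifen, doxorubicin as positive controls.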
# [19] = Cell Viability - Renal Proximal Tubule (AID 545; active means well fitted curve in the direction sought with a large enough effect; an effect the other way counts as inactive or inconclusive;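 further: cells exposed to compound for 40 hours; 0% = DMSO only and -100% = 100 µM tamoxifen; nearly all actives have a fitted effect of over 40% in size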); conditions: renal proximal tubule cells viability, primary cells of rat origin; series mostly up to 91.7 µM
# How it was run: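 Viability taken as intracellular ATP (CellTiter-Glo luminescence) after 40 hr, 37 °C compound treatment of primary proximal tubule cells from rat kidney, 1000 cells/well; Hill-equation fits of qHTS concentration-response data gave AC50.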
# [20] = Cell Viability - Mesenchymal (AID 546; active means well fitted curve in the direction sought with a large enough effect; an effect the other way counts as inactive or inconclusive;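 further: cells exposed to compound for 40 hours before reading; 0% = DMSO only and -100% = 100 µM tamoxifen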); conditions: mesenchymal cells viability, qHTS; series mostly up to 91.7 µM
# How it was run: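 CellTiter-Glo luminescence (intracellular ATP, 20 min room temperature) after 40 hr compound exposure at 37 °C of 1000 glomerulus-derived human kidney mesenchymal cells/well; AC50 values obtained by fitting qHTS concentration-response data to the Hill equation.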
# Chain of Glucocorticoid receptor (Homo sapiens) (P04150 whole entry, looked up, the tested form may be a part): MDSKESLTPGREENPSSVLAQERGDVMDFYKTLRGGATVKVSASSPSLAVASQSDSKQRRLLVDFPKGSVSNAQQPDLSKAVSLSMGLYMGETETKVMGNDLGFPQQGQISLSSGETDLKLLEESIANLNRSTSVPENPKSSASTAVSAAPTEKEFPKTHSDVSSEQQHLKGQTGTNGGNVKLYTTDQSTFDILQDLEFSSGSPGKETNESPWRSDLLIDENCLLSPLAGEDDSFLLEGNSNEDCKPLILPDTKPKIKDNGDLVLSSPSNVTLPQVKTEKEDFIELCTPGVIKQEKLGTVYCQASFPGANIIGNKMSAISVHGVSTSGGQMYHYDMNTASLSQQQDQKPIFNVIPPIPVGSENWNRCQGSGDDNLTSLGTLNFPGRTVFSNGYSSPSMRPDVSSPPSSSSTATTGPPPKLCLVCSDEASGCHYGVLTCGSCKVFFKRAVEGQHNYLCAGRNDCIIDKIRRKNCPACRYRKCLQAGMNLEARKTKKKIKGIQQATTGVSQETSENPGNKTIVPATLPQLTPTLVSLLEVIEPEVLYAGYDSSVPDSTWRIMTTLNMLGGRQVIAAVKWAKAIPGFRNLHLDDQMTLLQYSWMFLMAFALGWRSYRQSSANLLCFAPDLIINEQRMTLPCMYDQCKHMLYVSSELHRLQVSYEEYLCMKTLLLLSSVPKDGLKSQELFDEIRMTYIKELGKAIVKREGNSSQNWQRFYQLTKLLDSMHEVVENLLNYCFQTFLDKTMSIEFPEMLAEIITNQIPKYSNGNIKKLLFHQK
# Chain of Cytochrome P450 1A2 (Homo sapiens) (P05177 whole entry, looked up): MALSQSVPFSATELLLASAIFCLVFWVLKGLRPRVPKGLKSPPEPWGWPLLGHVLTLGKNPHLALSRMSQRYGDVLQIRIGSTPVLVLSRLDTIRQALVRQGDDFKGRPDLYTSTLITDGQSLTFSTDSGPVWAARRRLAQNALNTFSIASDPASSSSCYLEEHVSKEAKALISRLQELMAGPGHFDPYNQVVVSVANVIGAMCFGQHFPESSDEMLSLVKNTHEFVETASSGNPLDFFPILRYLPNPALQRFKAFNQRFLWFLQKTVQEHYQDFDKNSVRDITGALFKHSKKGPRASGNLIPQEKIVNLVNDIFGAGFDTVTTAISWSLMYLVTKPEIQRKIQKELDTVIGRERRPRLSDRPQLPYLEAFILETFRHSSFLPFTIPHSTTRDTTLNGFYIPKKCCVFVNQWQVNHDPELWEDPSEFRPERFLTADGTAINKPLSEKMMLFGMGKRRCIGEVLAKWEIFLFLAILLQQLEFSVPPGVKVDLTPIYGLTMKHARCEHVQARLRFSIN
compound,measurement,setting,value
O=C(O)C=Cc1ccc(Cn2ccnc2)cc1,Potency,[1],> 46 µM
same,Potency,[2],> 46 µM
same,Potency,[3],inactive
COc1cc2c(cc1OC)[C@@H]1C(=O)c3ccc4c(c3O[C@@H]1CO2)C=CC(C)(C)O4,Potency,[4],15.8 µM (active)
same,Potency,[1],> 46 µM
same,Potency,[2],> 46 µM
COc1cc2ncnc(Nc3cccc(Br)c3)c2cc1OC,Potency,[1],> 46 µM
same,Potency,[2],> 46 µM
CN(C)CC[C@H](c1ccc(Cl)cc1)c1ccccn1,"activity change, negative = inhibition",[5]; at 17.2 µM (top of the series),15.5%
same,"activity change, negative = inhibition",[5]; at 38 µM (top of the series),10.2% and 11.2%
same,Potency,[4],inactive
same,"activity, negative = inhibition",[6]; at 17.2 µM (top of the series),1.79%
same,"activity, negative = inhibition",[6]; at 38 µM (top of the series),2.96%
same,Potency,[1],> 46 µM and > 20.6 µM
same,Potency,[2],> 46 µM and > 20.6 µM
same,Potency,[3],inactive
COc1ccc([C@@H]2CNC(=O)C2)cc1OC1CCCC1,"activity change, negative = inhibition",[5]; at 17.2 µM (top of the series),-7.88%
same,"activity change, negative = inhibition",[5]; at 38 µM (top of the series),-7.79%
same,"activity change, negative = inhibition",[7]; at 17.2 µM (top of the series),2.36%
same,"activity change, negative = inhibition",[7]; at 38 µM (top of the series),11.5%
same,"activity, negative = inhibition",[6]; at 17.2 µM (top of the series),-9.88%
same,"activity, negative = inhibition",[6]; at 38 µM (top of the series),-0.129%
same,Potency,[1],> 46 µM and > 20.6 µM
same,Potency,[2],> 46 µM and > 20.6 µM
same,Potency,[3],inactive
CCN1CCN(C(=O)N[C@H](C(=O)N[C@@H]2C(=O)N3C(C(=O)O)=C(CSc4nnnn4C)CS[C@@H]23)c2ccc(O)cc2)C(=O)C1=O,"activity change, negative = inhibition",[5]; at 17.2 µM (top of the series),6.77%
same,Potency,[4],inactive
same,"activity change, negative = inhibition",[7]; at 17.2 µM (top of the series),3.22%
same,"activity, negative = inhibition",[6]; at 17.2 µM (top of the series),8%
same,Potency,[3],inactive
CN(N=O)C(=O)N[C@H]1C(O)OC(CO)[C@@H](O)[C@H]1O (stereo partly drawn),Potency,[4],inactive
same,Potency,[1],> 46 µM
same,Potency,[2],> 46 µM
same,Potency,[3],inactive
c1coc(CNc2ncnc3nc[nH]c23)c1,"activity change, negative = inhibition",[5]; at 17.2 µM (top of the series),2.59%
same,"activity change, negative = inhibition",[7]; at 17.2 µM (top of the series),1.53%
same,"activity, negative = inhibition",[6]; at 17.2 µM (top of the series),-16.6%
same,Potency,[1],> 20.6 µM and > 46 µM
same,Potency,[2],> 20.6 µM and > 46 µM
same,Potency,[3],inactive
Cc1cc(O)c2c(c1)C(=O)c1cccc(O)c1C2=O,Potency,[8],> 92 µM
same,Potency,[9],> 92 µM
same,Potency,[10],> 92 µM
same,Potency,[11],> 92 µM
same,Potency,[12],> 92 µM
same,Potency,[13],> 92 µM
same,Potency,[3],inactive
same,outcome,[14],inactive
same,outcome,[15],inactive
same,outcome,[16],inactive
same,outcome,[17],inactive
same,outcome,[18],inactive
same,outcome,[19],inactive
same,outcome,[20],inactive
Nc1nc2c(c(=O)[nH]1)N(C=O)[C@H](CNc1ccc(C(=O)N[C@@H](CCC(=O)O)C(=O)O)cc1)CN2,"activity change, negative = inhibition",[5]; at 17.2 µM (top of the series),-9.84%
same,Potency,[4],inactive
same,"activity change, negative = inhibition",[7]; at 17.2 µM (top of the series),4.7%
same,"activity, negative = inhibition",[6]; at 17.2 µM (top of the series),7.59%
same,Potency,[1],> 20.6 µM
same,Potency,[2],> 20.6 µM
same,Potency,[3],inactive
CN1[C@H]2CC(OC(=O)[C@@H](CO)c3ccccc3)C[C@H]1[C@H]1O[C@H]12 (stereo partly drawn),"activity change, negative = inhibition",[5]; at 17.2 µM (top of the series),19.5%
same,"activity change, negative = inhibition",[7]; at 17.2 µM (top of the series),-45.8% (active)
same,"activity, negative = inhibition",[6]; at 17.2 µM (top of the series),-3.14%
CCOC(=O)C1=C(C)NC(=S)NC1c1cccc(O)c1 (stereo not drawn),Potency,[4],39.8 µM (active)
same,Potency,[1],> 46 µM
same,Potency,[2],> 46 µM
same,Potency,[3],inactive
COc1cc2c(cc1O)CCC1C2CC[C@@]2(C)C1CC[C@@H]2O (stereo partly drawn),Potency,[1],> 46 µM
same,Potency,[2],> 46 µM
COc1ccc2c(c1OC)C(=O)OC2[C@H]1c2c(cc3c(c2OC)OCO3)CCN1C (stereo partly drawn),"activity change, negative = inhibition",[5]; at 17.2 µM (top of the series),-2.27%
same,"activity change, negative = inhibition",[5]; at 38 µM (top of the series),-1.8%
same,Potency,[4],inactive
same,"activity change, negative = inhibition",[7]; at 17.2 µM (top of the series),-11.3%
same,"activity change, negative = inhibition",[7]; at 38 µM (top of the series),-9.62%
same,"activity, negative = inhibition",[6]; at 17.2 µM (top of the series),4.57%
same,"activity, negative = inhibition",[6]; at 38 µM (top of the series),2.78%
same,Potency,[1],> 46 µM and > 20.6 µM
same,Potency,[2],> 46 µM and > 20.6 µM
same,Potency,[3],inactive
CC(Oc1ccc(O)cc1)(P(=O)(O)O)P(=O)(O)O,Potency,[4],inactive
same,Potency,[1],> 46 µM
same,Potency,[2],> 46 µM
CC(C)[C@H](CO)Nc1nc(Nc2cccc(Cl)c2)c2ncn(C(C)C)c2n1,"activity change, negative = inhibition",[5]; at 38 µM (top of the series),-111% (active)
same,Potency,[4],2 µM (active) and 316 nM (active)
same,"activity, negative = inhibition",[6]; at 38 µM (top of the series),-81.5% (active)
same,Potency,[1],> 46 µM
same,Potency,[2],> 46 µM
same,Potency,[3],inactive
O=c1c(O)c(-c2ccc(O)c(O)c2)oc2cc(O)ccc12,Potency,[4],1.58 µM (active) and 2.51 µM (active)
same,Potency,[1],> 46 µM
same,Potency,[2],> 46 µM
same,Potency,[3],12.6 µM (active)

# Source: PubChem BioAssay (NCATS)
